From PubChem BioAssay (NCI) come the findings set out here.

Common to all, as to experiment: NCI-60 one-dose screen, 48 h (100 = growth as untreated, 0 = no growth, -100 = all killed)
What all share (settings): 10 µM unless noted

The subject of test [1] is HT29 colon.
The test system of test [2] is SNB-75 CNS.
Test [3] has as its system SNB-19 CNS.
Test [4] relates to U251 CNS.
Test [5] relates to PC-3 prostate.
Test [6] deals with SK-MEL-5 melanoma.
The test system of test [7] is UACC-62 melanoma.
For test [8], the system named is LOX IMVI melanoma.
In test [9] the test system is SK-MEL-28 melanoma.
Test [10] deals with SK-MEL-2 melanoma.

Compounds without any hit were thinned out: in the full panel of roughly 83,000, 20% have a hit.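 Percent growth is the endpoint: 0 to 100 indicates growth inhibition (40 means 60% inhibition), 0 means no net growth, and negative values indicate cell death.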 Unmarked numbers belong to inactive results. The source made the active and inactive calls. How the source made its calls: active means growth percent below 10; inactive means the rest.

For the compound `CCOC(=O)c1c(Nc2ccccc2)nn2c(N)c(C#N)c(-c3ccc(OC)cc3)nc12`, the growth in [1] is 76.7%; in [2], -15.3% (active); in [3] it was 76.5%; in [4] it was 71.3%; in test [5] it was 66.1%; in test [6] it was 87.4%. Also, the growth was 80.4% in test [7], 71% in test [8], 78.4% in test [9] and 89.2% in test [10].

For `O=C1Nc2cc(Cl)ccc2/C1=C\c1ccc(OCc2ccc([N+](=O)[O-])cc2)cc1`, the growth in test [1] was 76.8%; in test [2], 57.5%; in [3], 91%; in test [4], 81.6%; in test [5] it was 59.4%; in [6] it was 84.4%. The results for the growth in test [7], in test [8] and in test [9] were 67.8%, 65.8% and 84.7%, respectively.

Turning to `COc1cc2cc(Oc3ccc(NC(=O)c4cccc(C(F)(F)F)c4)cc3)c(C)nc2cc1OCCN1CCCCC1`, the growth in test [1] is -50.7% (active); in [2] it was 90.8%; in test [3], 90.2%; in test [4], -63.8% (active); in test [5] it was 33.1%; in [6], 38.7%. For the same compound, the growth is -65.8% (active) in test [7], -93.6% (active) in test [8], -88.5% (active) in test [9] and 74% in [10].

For the compound `CN(C)CCCNc1c2ccc(Cl)cc2nc2c1oc1ccccc12`, the growth in test [1] is -22.2% (active); in [2] it was 29.9%; in [3], 16.5%; in test [4] it was 18.8%; in test [5], 13.7%; in test [6], -98.1% (active). For the same compound, the growth in test [7] was 13.4%; in test [8], -83.4% (active); in test [9], 16.4%; in [10], 21.3%.

With `OC1CCN(CCCOc2c3ccccc3nc3c2oc2ccc(Cl)cc23)CC1`, the growth in test [1] was 1.25% (active); in test [2], 21%; in test [3], 21.8%; in test [4] it was 21.7%; in test [5] it was 8.35% (active); in test [6], 26.6%. Besides, the growth in test [7] was -19.5% (active); in test [8], -73.8% (active); in test [9], 24.9%; in test [10], 14%.

`COc1ccc(NC(=O)c2sc3nc(-c4cnccn4)cc(-c4cccs4)c3c2N)cc1`: the growth in test [1] was 20.8%; in test [2] it was 67.1%; in test [3], 93.6%; in test [4], 55.5%; in [5] it was 82.7%; in [6], 59.4%. For the same compound, the growth in test [7] is 32.7%; in test [8] it was 18.4%; in test [9], 84.3%; in test [10], 86.6%.

For `Nc1cc(-c2c[nH]c3ccc(Cl)cc23)nc2cc(-c3c[nH]c4ccc(Cl)cc34)nn12`, the growth is 0.992% (active) in test [1]; 71.9% in [2]; 70.5% in [3]; 9.85% (active) in test [4]; 36.4% in [5]; 70.9% in [6]. In addition, the growth is 70.4% in test [7], -5.92% (active) in test [8], 80.8% in [9] and 71.6% in test [10].

In the case of `CS(=O)(=O)Nc1ccc(-c2nn(-c3ccc(S(C)(=O)=O)cc3)cc2/C=C/C(=O)c2ccc(NC(=O)CO[N+](=O)[O-])cc2)cc1`, the growth is 104% in test [1]; 108% in test [2]; 100% in test [3]; 101% in test [4]; 98.2% in test [5]; 100% in test [6]. Moreover, the growth was 100% in test [7], 93.2% in test [8], 104% in test [9] and 97.3% in [10].

Consider `O=C1/C(=C/C2=Cc3ccccc3OC2)SC(=S)N1c1ccc(F)cc1`, for which the growth in [1] is 118%; in test [2] it was 100%; in [3], 93.2%; in [4], 94.9%; in test [5], 115%; in [6] it was 100%. Further, the growth was 97.4% in test [7], 92.5% in [8] and 97.9% in test [9].

On to `COc1ccc(/C=N/Nc2ccnc3cc(Cl)ccc23)cc1Cl`, for which the growth in test [1] was -55.3% (active); in test [2] it was -88.5% (active); in [3], -79.2% (active); in test [4] it was -90.7% (active); in test [5], -24.9% (active); in [6], -93.5% (active). Moreover, the growth in [7] is -86.4% (active); in [8], -35.5% (active); in [9] it was -92.4% (active); in test [10], -88% (active).

As to `COc1ccc(-c2nc3ccc(-c4nnc(SCC(=O)Nc5ccc(C(=O)/C=C/c6ccc(Cl)cc6)cc5)o4)cc3[nH]2)cc1OC`, the growth in test [1] was 108%; in test [2] it was 106%; in test [3], 109%; in [4], 100%; in test [5], 97.7%; in test [6], 97.6%. Further, the growth in [7] is 98%; in [8], 3.17% (active); in test [9] it was 105%; in [10] it was 112%.

On to `Nc1c(C(=O)Nc2ccc(Cl)cc2)sc2nc(-c3cnccn3)cc(-c3cccs3)c12`, for which the growth is -10.3% (active) in test [1]; 14.2% in [2]; 49.1% in test [3]; 17.9% in test [4]; 54.3% in [5]; 76.5% in test [6]. Moreover, the growth in test [7] was 69.5%; in test [8], -16.8% (active); in test [9] it was 64.8%; in test [10], 85.4%.

`COc1ccc2[nH]cc(-c3cc(N)n4nc(-c5c[nH]c6ccc(OC)cc56)cc4n3)c2c1`: the growth is -56.1% (active) in test [1]; 106% in [2]; 78.6% in test [3]; -87.6% (active) in test [4]; 5.09% (active) in test [5]; 3.11% (active) in test [6]. Further, the growth in test [7] was -53.4% (active); in test [8], -63.9% (active); in [9], -69.4% (active); in [10] it was 72.5%.

Turning to `COC1CCN(Cc2ccc3c(NNC(=O)c4cnccn4)nc4cc(F)ccc4n23)C1` (stereo not drawn), the growth in [1] was 19.3%; in [2], 65.8%; in test [3], 36.1%; in test [4], 12.8%; in [5], 40.9%; in test [6], 15.9%. In addition, the growth was 20.7% in test [7], 5.96% (active) in test [8], 29.2% in test [9] and 74.7% in test [10].
